# G9a inh: qHTS Assay for Inhibitors of Histone Lysine Methyltransferase G9a; Histone-lysine N-methyltransferase EHMT2 (Homo sapiens), Q96KQ7; G9a H3K9 monomethylation, AlphaScreen, 2 h; Potency, µM (doses to about 102 µM), actives largely listed as inhibitors; 350,000 tested, 8.8% active; AID 504332, 2011; also: nearly all actives have a fitted effect of over 75% in size
# Target sequence (Q96KQ7 913-1193 limits assumed): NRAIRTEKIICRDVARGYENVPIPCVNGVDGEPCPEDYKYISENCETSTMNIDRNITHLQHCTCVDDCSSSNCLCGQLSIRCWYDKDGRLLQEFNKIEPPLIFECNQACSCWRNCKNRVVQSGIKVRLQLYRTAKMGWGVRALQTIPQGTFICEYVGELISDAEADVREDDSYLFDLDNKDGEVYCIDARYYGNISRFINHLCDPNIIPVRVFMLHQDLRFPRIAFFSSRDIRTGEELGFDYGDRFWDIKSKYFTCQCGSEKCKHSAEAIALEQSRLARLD
#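 AlphaScreen detection with an anti-monomethyl H3K9 antibody quantified product after a 2 h room-temperature reaction containing 500 nM biotinylated H3K9 peptide, 20 µM SAM and 20 nM enzyme, which had been preincubated 15 min with compound.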
# JMJD2A Tudor inh: qHTS Assay for Inhibitors of JMJD2A-Tudor Domain. Lysine-specific demethylase 4A (Homo sapiens), O75164. AlphaScreen JMJD2A-Tudor / H3K4me3 peptide binding. Potency, µM (highest dose often 114 µM), hits mostly inhibitors. 390,000 tested, 4.4% active; also: nearly all actives have a fitted effect of over 50% in size
# HP1b binding inh: HTS for Inhibitors of HP1-beta Chromodomain Interactions with Methylated Histone Tails | Chromobox protein homolog 1 (Homo sapiens), P83916 | AlphaScreen HP1-beta / biotin-H3K9me3 peptide binding | Potency, µM (top dose mostly 114 µM), actives largely listed as inhibitors | 390,000 tested, 0.56% active; also: nearly all actives have a fitted effect of over 70% in size
# Target sequence (P83916 whole entry, looked up): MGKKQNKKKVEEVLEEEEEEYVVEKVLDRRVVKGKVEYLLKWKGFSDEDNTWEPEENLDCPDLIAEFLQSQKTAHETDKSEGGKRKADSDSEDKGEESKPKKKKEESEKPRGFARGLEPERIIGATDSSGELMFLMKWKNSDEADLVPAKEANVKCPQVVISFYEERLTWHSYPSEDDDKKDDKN
#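 HP1-beta protein (50 nM final) preincubated 30 min at room temperature with biotinylated H3(1-18)K9me3 peptide (50 nM) in PBS pH 7.4, 0.01% Tween-20, then compound added for 30 min. AlphaScreen streptavidin donor/nickel chelate acceptor beads (10 ug/mL final), 30 min dark, luminescence read.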
# Sfp PPTase inh: qHTS Assay for Inhibitors of Bacillus subtilis Sfp phosphopantetheinyl transferase (PPTase). 4'-phosphopantetheinyl transferase ffp (Bacillus subtilis), Q9F4F7. Biochemical Sfp PPTase activity, qHTS. Potency, µM, hits mostly inhibitors. 310,000 tested, 3.5% active. AID 1490, 2009;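 also: the enzyme is Sfp with the accession as filed and its product quenches rhodamine fluorescence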
#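 Buffer: 50 mM Hepes-Na pH 7.6, 10 mM MgCl2, 0.01% Nonidet P-40, 0.01% BSA. Enzyme 15 nM, pre-exposed to compound 15 min; substrates then added and fluorescence change tracked over 30 min.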
# BAZ2B inh: qHTS Assay for Inhibitors of BAZ2B; Bromodomain adjacent to zinc finger domain protein 2B (Homo sapiens), Q9UIF8; AlphaScreen BAZ2B-H3K14Ac peptide displacement; Potency, µM (doses to about 114 µM), hits mostly inhibitors; 360,000 tested, 4.4% active; AID 504333, 2011; also: nearly all actives have a fitted effect of over 60% in size
#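 Complex of BAZ2B and biotin-H3K14Ac (50 nM apiece) forms over 30 min at RT, then faces library compounds up to 110 uM for another 30 min; AlphaScreen beads added, 20 min dark incubation, luminescence read.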
# Numbers stand for hits; . = inactive; ? = inconclusive; / = no result given; ! = not confirmed by another sample; [ ] = remark or other dose. The list is not random: actives were taken first. Their share in the collection is about 12%. Calls follow the shape of the dose curve; as a rule, active = well fitted curve in the direction sought with a large enough effect; inconclusive = small, poorly fitted or top-dose-only effect, or another doubt; inactive = no such curve, though single readings can be large; an effect the other way counts as inactive or inconclusive.
SMILES,G9a inh,JMJD2A Tudor inh,HP1b binding inh,Sfp PPTase inh,BAZ2B inh
NC(=O)CN1C(=O)/C(=c2\sc3nc(=O)c(Cc4ccccc4)nn3c2=O)c2ccccc21,7.94µM,.,.,11.2µM,.
CC(C)(C)c1nnc(NC(=O)CCS(=O)(=O)c2ccccc2)s1,28µM,.,.,.,.
c1ccc(N2CCOCCOCCOCCOCCOCC2)cc1,.,.,.,.,.
Cc1ccc(/C=N\NC(=O)CCc2n[nH]c(=O)[nH]c2=O)o1,.,16µM,.,?,.
COc1ccc(NC(=O)N2CCc3ccccc32)cc1,.[12.7 µM],.,.,.,.
CSc1ccc(CN2CCC(Cc3ccccc3)CC2)cc1,7.08µM,35.5µM,.,.,70.8µM
COc1ccc(C(C)(C)C)cc1NC(=O)COC(=O)c1ccc([N+](=O)[O-])o1,39.8µM,20µM,?,.,?
NC(=O)c1ncn([C@@H]2O[C@H](CO)[C@@H](O)[C@H]2O)c1O,25µM!,.,.,.,.
CC(C)[C@H](NC(=O)c1ccco1)C(=O)OCc1cc(=O)n2c(n1)sc1ccccc12,45µM,?,.,.,50µM
O=C1NC(c2cccc3ccccc23)Nc2ccccc21 (centres undefined),/,.,.,/,/
COCCCNC(=O)COc1ccc(S(=O)(=O)Nc2ccccc2)cc1,.[12.7 µM],.,.,.,.
CCOC(=O)c1oc2ccc(S(=O)(=O)N3CCC(C)CC3)cc2c1C,.,.,.,.,.
COc1cccc(N2CCN(S(=O)(=O)c3ccc4[nH]c5c(c4c3)CCCC5)CC2)c1,?,?,.,/,?
Cc1ccccc1C(=O)N/N=C/c1ccccn1,.,?,.,71µM,.
CN1CCN(C(=O)CCN2C(=O)/C(=C/c3ccc(F)cc3)SC2=S)CC1,71µM,.,.,.,?
COC(=O)N=Nc1c(O)[nH]c2ccc(Br)cc12,.,.,.,.,.
CC(C)N(CC#CC(O)(c1ccccc1)c1ccccc1)CCO,.,.,.,.,.
CCOc1ncccc1C(=O)Nc1ccc(C(=O)Nc2ccc(OC)cc2)cc1,?,.,.,/,.
Cc1nc(SCC(=O)c2cccs2)c2oc3ccccc3c2n1,.[12.7 µM],.,.,79µM,.
Cn1c2ccccc2c2cc(C(=O)N3CCOCC3)sc21,?,.,.,44.7µM,.
Nc1ccc(N2CCN(CCCCN3C(=O)C4CCCN4C3=O)CC2)cc1 (centres undefined),10µM,?,.,.,?
CC(C)[C@H](NC(=O)c1ccccc1)C(=O)OCC(=O)NCc1ccc2c(c1)OCO2,/,.,.,/,/
Cc1cccc(C)c1N(Cc1ccccc1F)S(C)(=O)=O,.,.,.,.,.
NC(=O)C1(c2ccccc2)CCCN1C(=O)c1ccccc1Br (centres undefined),.[12.7 µM],.,.,.,.
S=C(NN=C(C1CC1)C1CC1)Nc1ccccc1,5.62µM,50.1µM,.,20µM,.
SMILES,G9a inh,JMJD2A Tudor inh,HP1b binding inh,Sfp PPTase inh,BAZ2B inh
COc1cc(CN2CCC(C(=O)NCCC(C)C)CC2)ccc1OCc1ccccc1,50.1µM,28.2µM,?,.,.
CC(C)OCCCn1c(=O)c2ccccc2n2c(-c3ccc(F)c(F)c3)nnc12,?,?,.,/,50µM
CCCN(C(=O)CSc1cc(-c2ccccc2)c2ccc(OC)cc2n1)C1CCS(=O)(=O)C1 (centres undefined),.,.,.,.,.
CCOC(=O)c1[nH]c2ccc(F)cc2c1NC(=O)c1ccccc1C(=O)O,14.1µM,.,.,.,.
CCCn1c(SCC(=O)NCc2ccc(Cl)cc2)n[nH]c1=O,.,?,.,.,.
OCCNC(=S)NCCc1ccccc1,.,.,.,.,.
O=C(CSc1ccc2c(c1)OCCO2)Nc1ncc(Cl)cc1Cl,.,.,.,.,.
CCOC(=O)N1CCN(C(=O)CSc2nnc(Cc3cccn3C)n2CCc2ccccc2)CC1,?,.,.,.,.
COc1cc2c(c(O)c1OC)-c1c(cc(OC)c(OC)c1O)[C@@H](OC(=O)c1ccccc1)[C@@](C)(O)[C@@H](C)[C@@H]2OC(C)=O,.,/,/,.,50.1µM
CCN1C(=O)/C(=C/c2cn(-c3ccccc3)nc2-c2cccnc2)SC1=S,/,.,.,/,/
O=[N+]([O-])c1cc(C(F)(F)F)cc([N+](=O)[O-])c1NN=C1CCCCC1,10µM,22.4µM,20µM,?,11.2µM
C/C(=N\O)c1ccc2c(c1)CC(C)O2 (centres undefined),.,.,.,.,.
Cc1cccc(N2CCN(S(=O)(=O)c3c(C)[nH]c(=O)[nH]c3=O)CC2)c1C,40µM!,.,.,.,.
O=C(/C=C/c1ccco1)N1CCN(S(=O)(=O)c2ccccc2)CC1,/,56µM,50µM,/,/
C=C1C(=O)O[C@@H]2[C@H]3O[C@]3(C)CC/C=C(\C)CC[C@@H]12,7.9µM,.,.,.,/
CCN(CC)c1ccc(CNc2nc3ccccc3n2CCN2CCCCC2)cc1,25µM,40µM,?,.,14µM
CC1CC(C)(C)CC2(C1)NC(=O)N(CC(=O)OCc1ccc(Br)cc1)C2=O (centres undefined),.,.,.,/,.
Clc1ccc(-c2ccc(CN3CCCCC3)o2)cc1,.,.,.,.,?
O=C1C(NS(=O)(=O)c2cccs2)=C(N2CCN(c3cccc(C(F)(F)F)c3)CC2)C(=O)c2ccccc21,?,40µM,?,.,10µM
CC(C)Cc1nc(SCC(=O)N2CCOCC2)c2c(=O)n(C)c(=O)n(C)c2n1,.,.,.,.,.
CC1CC1c1ccc(/C=C(\C#N)C(=O)Nc2ccc(Cl)cc2Cl)o1 (centres undefined),.,.,.,56µM,.
CCN(C(=O)COC(=O)C1COc2ccccc2O1)c1c(N)n(Cc2ccccc2)c(=O)[nH]c1=O (centres undefined),/,.,.,/,/
O=S(=O)(c1ccc(NC(=S)N/N=C/c2c3ccccc3cc3ccccc23)cc1)N1CCOCC1,.,.,.,.,.
COc1ccc(CCN(C)C(=O)COC(=O)/C=C/c2ccc(C)o2)cc1OC,35µM,?,.,/,?
O=C(NCC(c1cccnc1)N1CCOCC1)C(=O)Nc1ccc(Cl)cc1 (centres undefined),.,.,.,/,.
SMILES,G9a inh,JMJD2A Tudor inh,HP1b binding inh,Sfp PPTase inh,BAZ2B inh
CC(=Nc1ccc(O)cc1)c1sc2ccccc2c1O,10µM,.,.,.,.
CC(=O)c1c(N2CCOCC2)nc(=O)n(-c2ccccc2)c1C,45µM,.,.,.,.
CCc1ccc(-n2c(=O)c3c(C)c(C(=O)N(C)C)sc3n(Cc3cccc(C)c3)c2=O)cc1,.,.,.,/,.
O=C(O)CN1C(=O)/C(=C\c2ccc(OC(=O)c3ccco3)cc2)SC1=S,8.9µM,?,.,45µM,.
C=CCN1C(=O)/C(=C\c2cccc(OC(=O)c3ccco3)c2)SC1=S,79µM,.,.,.,.
N#C/C(=C(/O)CSc1ccccn1)c1nc2ccccc2s1,45µM,.,.,.,.
CN1C(=O)C[C@@H](C(=O)N[C@@H](Cc2cnc[nH]2)C(=O)N2CCC[C@H]2C(N)=O)NC1=O,.[12.7 µM],/,/,.,/

# Source: PubChem BioAssay (National Center for Advancing Translational Sciences (NCATS))
